# Measurements taken from PMC4336329 (PLoS ONE, 2015).
# Out of some 310,000 compounds screened, about 14,000 (4.5%) showed an effect of 50% or more. The effect is printed as a negative number. The sample holds strong results, similar compounds and a random draw of the others, so the mix is not that of the screen.
# Molecular target: human ether-à-go-go-related gene (hERG) potassium channel (human, UniProt Q12809)
# Test: primary screen, population patch clamp on CHO cells stably expressing hERG; higher = less effect of the substance
# 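Also: peak tail current of the secondary pulse compared with the same well before compound.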
# Chain of human ether-à-go-go-related gene (hERG) potassium channel (Q12809 whole entry, looked up): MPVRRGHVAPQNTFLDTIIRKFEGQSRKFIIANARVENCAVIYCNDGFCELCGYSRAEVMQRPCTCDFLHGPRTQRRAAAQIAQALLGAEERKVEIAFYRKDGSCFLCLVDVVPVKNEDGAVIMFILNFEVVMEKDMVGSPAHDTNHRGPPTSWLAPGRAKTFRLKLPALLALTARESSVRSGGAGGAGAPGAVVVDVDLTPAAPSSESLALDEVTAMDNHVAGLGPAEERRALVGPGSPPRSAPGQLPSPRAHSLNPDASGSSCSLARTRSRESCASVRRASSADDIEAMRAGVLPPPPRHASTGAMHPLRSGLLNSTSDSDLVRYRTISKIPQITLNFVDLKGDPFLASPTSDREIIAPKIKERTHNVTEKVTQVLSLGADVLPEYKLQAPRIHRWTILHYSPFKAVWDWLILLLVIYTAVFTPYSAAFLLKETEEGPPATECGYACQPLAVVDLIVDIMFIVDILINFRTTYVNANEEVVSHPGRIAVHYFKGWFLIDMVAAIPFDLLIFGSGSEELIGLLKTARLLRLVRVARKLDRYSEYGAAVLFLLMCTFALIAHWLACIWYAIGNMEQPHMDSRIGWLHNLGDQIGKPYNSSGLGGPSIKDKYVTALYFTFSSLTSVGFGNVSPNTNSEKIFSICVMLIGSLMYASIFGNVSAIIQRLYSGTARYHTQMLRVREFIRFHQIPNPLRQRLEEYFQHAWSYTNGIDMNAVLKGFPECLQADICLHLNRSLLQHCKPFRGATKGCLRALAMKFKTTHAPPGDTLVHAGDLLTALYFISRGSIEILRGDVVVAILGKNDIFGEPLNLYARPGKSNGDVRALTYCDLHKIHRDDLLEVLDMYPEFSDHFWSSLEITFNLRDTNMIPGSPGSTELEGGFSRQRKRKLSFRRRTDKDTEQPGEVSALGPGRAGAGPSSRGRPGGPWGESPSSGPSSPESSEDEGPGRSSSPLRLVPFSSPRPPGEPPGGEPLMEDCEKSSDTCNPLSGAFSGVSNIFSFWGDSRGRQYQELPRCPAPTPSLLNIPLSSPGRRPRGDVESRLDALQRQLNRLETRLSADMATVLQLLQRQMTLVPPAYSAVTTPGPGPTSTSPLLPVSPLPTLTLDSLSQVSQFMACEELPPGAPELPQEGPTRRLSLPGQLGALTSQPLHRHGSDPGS
row,Structure (SMILES),"hERG current change (%, negative = inhibition) at 10uM [%]"
1,CCCCC1=CC2=CC(=O)C(C)(OC(=O)CC)C(=O)C2=CN1Cc1ccccc1 (stereo not drawn),-42.9
2,Cc1ccc2c(ccc(=S)n2C)c1,22.1
3,CC(=O)Nc1ccc2c(c1)nc(CCN1CCOCC1)n2C,10.4
4,O=C(CN1C(=O)NC2(CCCC2)C1=O)N1CCN(c2cccc(C(F)(F)F)c2)CC1,-24.5
5,C=CCNC(=O)NC(=O)CN1C(=O)NC(c2ccccc2)(c2ccccc2)C1=O,-69.5
6,Cc1oc(-c2cccc(Cl)c2)nc1CN1CCC(C(=O)NCc2cccnc2)CC1,-60.9
7,COc1cccc(C2C(C(=O)Nc3ccc(C)cc3C)=C(C)Nc3ncnn32)c1OC (stereo not drawn),7.02
8,Cl.N=c1sccn1CC(=O)Nc1ccc(Cl)cc1[N+](=O)[O-],-21
9,C=CCOc1ccc(CNCCc2ccc(S(N)(=O)=O)cc2)cc1.Cl,-81.4
10,CCN(CC)c1ccc(/C=C2\NC(=O)NC2=O)cc1,19.5
11,C=CCn1c(=O)c2ccccc2n2c(SCC(=O)Nc3sc(C(=O)N(CC)CC)c(C)c3C(=O)OCC)nnc12,-52.3
12,COc1ccc(C(=O)NC2CC2)cc1OC1CCN(Cc2ccc(F)cc2Cl)CC1,-70.9
13,CCOc1ccc(-n2c(=O)c3ccccc3c3ccccc3c2=O)cc1,17.8
14,O=C(NCCN1CCOCC1)c1ccc2c(c1)N(Cc1ccc(F)cc1)C(=O)CS2,0.414
15,COC(=O)c1cc(S(=O)(=O)NCc2ccc(Br)cc2)c[nH]1,-16.1
16,COc1ccc(NC(=O)CN(C)C(=O)c2c(-c3c(F)cccc3Cl)noc2C)cc1,-16.2
17,CCCNC(=O)Cn1nc(C(F)(F)F)c2c1CCCC2,9.29
18,COc1cc2ccccc2cc1C(=O)N(CCN(C)C)c1nc2c(F)cccc2s1.Cl,-38.4
19,COc1ccc(CNC(=S)Nc2ccc(S(N)(=O)=O)cc2)cc1,22.1
20,Nn1cnc2cc3ccccc3cc2c1=O,8.16
21,O=C(c1ccccc1)N1CCN(C(=O)c2ccccc2)C1c1ccccc1,4.53
22,CSCCCN1CCCC(CO)(Cc2ccccc2F)C1 (stereo not drawn),-38.3
23,CC(=O)N1CCc2c(sc(NC(=O)CCS(=O)(=O)c3ccc(C)cc3)c2C(N)=O)C1,2.54

row,Structure (SMILES),"hERG current change (%, negative = inhibition) at 10uM [%]"
1,O=C(Nc1cccc(S(=O)(=O)N2CCCC2)c1)c1cccc(S(=O)(=O)N2CCOCC2)c1,-15.5
2,O=C(Nc1ccccc1SCC1CSc2nc3ccccc3c(=O)n21)c1ccccc1Cl (stereo not drawn),-70.5
3,O=c1[nH][nH]c(-c2ccccc2)c1C=Nc1cccc(Cl)c1,5.35
4,CCn1cc(C(=O)NCCCOC)c(=O)c2cc(S(=O)(=O)N3CCCC3)ccc21,-4.05
5,Cc1ccc(NC(=O)C2=C(C(=O)O)CCCC2)cc1F,7.33
6,Cc1ccc2nc(-c3cccnc3)oc2c1,5.22
7,C/C(=C\c1ccccc1F)C1Nc2cccc3cccc(c23)N1,13.1
8,COc1ccccc1NC(=O)N1CCC(NC(=O)C2CCCCC2)CC1,5.27
9,O=C(C[n+]1cccc(CO)c1)Nc1nc2ccccc2s1.[Cl-],-9.18
10,S=C1NCCNC(=S)NCCOCCOCCOCCN1,15.2
11,CCOC(=O)C1(Cc2ccccc2C(F)(F)F)CCN(C2CCN(C(C)=O)CC2)CC1,-18.6
12,COc1cc(-c2nc(CCNC(=O)c3ccco3)cs2)cc(OC)c1OC,-24.7
13,COC(=O)c1ccc2nc(C)cc(Nc3ccc(N(C)C)cc3)c2c1.Cl,-67.1
14,CCOc1cc([C@@H]2C[C@H]3CN(c4ccccc4)C(=O)[C@]34CCCN24)ccc1OC,-10.4
15,CC1CC1C(=O)OCC(=O)NNC(=O)c1ccc([N+](=O)[O-])cc1 (stereo not drawn),-2.32
16,Cc1cccc(NS(=O)(=O)c2ccc3c(c2)NC(=O)CO3)c1C,3.88
17,Cc1cccc(/C(N)=N/OC(=O)c2ccc(Cl)cc2Cl)c1,8.46
18,Cc1cc(-c2nnc(SCC(=O)Nc3cccc(F)c3)n2N)n[nH]1,6.38
19,Cc1ccc(-c2ccc(=O)n(CCC(=O)NCCN3CCCCC3C)n2)cc1 (stereo not drawn),-58.7
20,CCCNC(=O)/C=C/c1ccc(S(=O)(=O)Nc2ccccc2OC)cc1,-1.75
21,CC(C)Cc1ccc(C(C)C(=N)N)cc1.Cl (stereo not drawn),-6.14
22,CC(C)NC(=O)CSc1nnc(COc2ccccc2Cl)o1,9.76
23,Cc1n(C)c2cc(Cl)ccc2[n+]1Cc1ccccc1.[I-],-3.49

row,Structure (SMILES),"hERG current change (%, negative = inhibition) at 10uM [%]"
1,O=C(c1cccs1)c1ccc(-c2cccs2)s1,1.57
2,CCOc1cc2[nH]c(=S)n(CCCC(=O)NCc3ccco3)c(=O)c2cc1OCC,-7.08
3,O=C(O)C(=O)O.c1ccc(OCCN2CCOCC2)cc1,12
4,O=S(=O)(c1ccccc1)N1CCC(n2cnc3ccccc32)CC1,-64
5,O=C(C1CCN(Cc2ccc(Cl)cc2)CC1)N1CCN(Cc2ccc3c(c2)OCO3)CC1,-66.6
6,COC(=O)Nc1ccc(S(=O)(=O)N(CCO)CC(F)(F)C(F)F)cc1,18.3
7,C=CCn1c(=N)n(CC(O)COc2ccccc2OC)c2ccccc21.Cl (stereo not drawn),-67
8,CCOC(=O)c1c(-c2ccc(C)o2)csc1NC(=O)COC(=O)c1cccs1,-12
9,CN1CCN(NC(=O)c2ccc(S(=O)(=O)N3CC4(C)CC3CC(C)(C)C4)cc2)CC1.Cl (stereo not drawn),-2.07
10,CCOC(=O)N1CCC(NC(=O)Cn2c3c(c(-c4ccccc4Cl)cc2=O)CCC3)CC1,-8.61
11,Cc1ccc(NC(=O)COC(=O)CCC(=O)c2ccc(Cl)cc2)cc1S(=O)(=O)N(C)C,-1.5
12,Cc1c(C)n(CCCN(C)C)c2ncnc(NCc3ccccc3)c12,-13.9
13,CCCCN(C(=O)c1ccc([N+](=O)[O-])s1)c1c(N)n(CCCC)c(=O)[nH]c1=O,-12.9
14,C/C=C/c1ccc(OCCCNCC(C)O)c(OC)c1 (stereo not drawn),-29.2
15,O=C(Cn1cc[n+](Cc2ccccc2)c1)c1ccc([N+](=O)[O-])cc1.[Br-],-23.7
16,COCc1ccc(C(=O)N2CCCC(C(=O)c3ccc(SC)cc3)C2)o1 (stereo not drawn),-41.6
17,Cc1cc(C)n(-c2nc3c(c(=O)[nH]c(=O)n3C)n2C)n1,10.1
18,CCS(=O)(=O)c1ncc(Cl)c(C(=O)Nc2ccc(S(=O)(=O)N(C)c3ccccc3)cc2)n1,15.5
19,Cc1ccc(SCCN2CCN(CCc3ccccc3)CCC2=O)cc1,-69.6
20,CC(=O)c1cc(-c2ccccc2)n(CC(=O)N2CCCC2)c1C,13.3
21,CN(C)S(=O)(=O)N1CCN(CC(=O)Nc2cc(Cl)ccc2Cl)CC1,-50.8
22,C/C(=N\NC(=O)c1cc(-c2ccccc2C)nc2ccccc12)c1cccnc1,-10.3
23,Cc1c(C(=O)NCCSCc2cccc(C(F)(F)F)c2)cnn1-c1ccc(F)cc1,-64.6

row,Structure (SMILES),"hERG current change (%, negative = inhibition) at 10uM [%]"
1,CCCCn1c(=O)n(C)c(=O)c2c(C(F)(F)F)cc(-c3ccncc3)nc21,-28
2,CCCCCCCN1C(Nc2ccccc2)=NC[C@@H]1Cc1ccccc1,-83.3
3,O=C(CCCc1nc2ccccc2s1)NCc1ccccc1F,-20.2
4,Cc1cccnc1NC(=O)CNC(=O)COc1ccccc1,6.69
5,COc1ccc(/C=C(\NC(=O)c2ccc(OC)cc2)C(=O)N2CCCCC2)cc1,-3.21
6,Cc1cc(C)nc(Nc2ccc(N3CCOCC3)cc2)n1,-5.99
7,O=C(CCS(=O)(=O)c1ccc(F)cc1)N1CCN(c2ccccc2)CC1,-23.2
8,COc1ccc(OCC(=O)Nc2ccccc2C(=O)NC2CC2)cc1,-13.4
9,Cc1cc2nc3n(c2cc1C)CC1CC(C(=O)NCc2ccco2)N(C)C31 (stereo not drawn),-29
10,Cc1ccc(-c2cn(-c3ccccc3)c3[n+]2CCCS3)cc1.[Br-],-29.1
11,Cc1ccc(NC(=O)C2CCCN2C(=O)OCc2ccccc2)c(C)c1 (stereo not drawn),12.7
12,CCCc1cc(=O)oc2c(C)c(OCC(=O)N3C[C@H]4C[C@@H](C3)c3cccc(=O)n3C4)ccc12,-23.9
13,COC(=O)c1ccccc1NC(=O)CCC(=O)N1CCSc2ccccc21,-12.1
14,Cc1noc(C)c1COc1cccc(C(=O)OCC(=O)N2CC(=O)Nc3ccccc32)c1,-0.541
15,COc1ccc(Nc2nc(N3CCCC3)c3ccccc3n2)cc1.Cl,-70
16,Cc1cccc2cc(COC(=O)c3ccccc3)c(=O)[nH]c12,-0.867
17,CC(NC(=O)OCc1ccccc1)c1ccccc1 (stereo not drawn),-22.9
18,Cc1cccc2cc(CN(CCCO)C(=O)Nc3cccc(Cl)c3)c(=O)[nH]c12,-28.4
19,NC(=O)C1CCN(c2nc(-c3ccccc3)nc3ccccc23)CC1,-56
20,CCc1noc(C)c1C(=O)OC(C)C(=O)Nc1ccccc1OC (stereo not drawn),-12.8
21,O=S(=O)(Cc1ccccc1)N1CCCC(c2nc(-c3ccc(F)cc3)no2)C1 (stereo not drawn),-3.59
